A selection: hits, their analogues and other compounds. The true share with any hit is near 12%.
G9a block – inhibitors of human histone lysine methyltransferase G9a. Q96KQ7. G9a H3K9 monomethylation, AlphaScreen, 2 h. Potency, µM (titrated, usually from 102 µM), for inactives: top-dose activity, negative = inhibition, usual class: inhibitors. 350,000 compounds, 8.8% hits. AID 504332; note: % is set by controls: 0 for no effect and ±100 for the full control effect; nearly all actives have a fitted effect of over 75% in size
Target sequence (Q96KQ7 913-1193 limits assumed): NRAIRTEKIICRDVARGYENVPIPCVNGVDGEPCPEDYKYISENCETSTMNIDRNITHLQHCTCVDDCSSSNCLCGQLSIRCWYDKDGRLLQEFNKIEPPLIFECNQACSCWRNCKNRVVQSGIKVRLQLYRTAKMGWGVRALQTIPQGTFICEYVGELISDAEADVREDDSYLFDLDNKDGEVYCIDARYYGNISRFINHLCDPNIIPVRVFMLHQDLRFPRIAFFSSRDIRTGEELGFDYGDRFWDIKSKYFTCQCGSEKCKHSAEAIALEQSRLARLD
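G9a (20 nM) was preincubated 15 min with compound, then reacted 2 h at room temperature with 500 nM biotin-H3K9 peptide and 20 µM SAM. Monomethyl-H3K9 detected by AlphaScreen using anti-H3K9me1 antibody.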
BAZ2B inh – BAZ2B (human) inhibition; 360,000 compounds, 4.4% hits; AlphaScreen BAZ2B-H3K14Ac peptide displacement; Potency, µM (top dose mostly 114 µM), for inactives: at the top dose activity change, negative = inhibition, most hits filed as inhibitors; Q9UIF8; note: % is set by controls: 0 for no effect and ±100 for the full control effect; nearly all actives have a fitted effect of over 60% in size
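AlphaScreen luminescence quantifies BAZ2B engagement of H3K14Ac peptide; the protein and biotinylated peptide are both at 50 nM final, buffer PBS pH 7.4 with 0.01% Tween-20, all steps at room temperature.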
HP1b binding inh – inhibitors of HP1-beta chromodomain binding to methylated histone tails. P83916. AlphaScreen HP1-beta / biotin-H3K9me3 peptide binding. Potency, µM (doses to about 114 µM), inactives show top-dose activity change, negative = inhibition, most hits filed as inhibitors. 390,000 compounds, 0.56% hits; note: nearly all actives have a fitted effect of over 70% in size
Target sequence (P83916 whole entry, looked up): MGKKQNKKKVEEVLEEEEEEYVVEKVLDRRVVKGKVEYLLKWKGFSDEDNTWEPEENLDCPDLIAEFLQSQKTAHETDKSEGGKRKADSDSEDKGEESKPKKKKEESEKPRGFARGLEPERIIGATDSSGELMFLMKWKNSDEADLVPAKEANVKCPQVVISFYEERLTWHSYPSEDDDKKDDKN
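AlphaScreen: HP1-beta (50 nM) preformed 30 min with biotin-H3(1-18)K9me3 peptide (50 nM) in PBS pH 7.4, 0.01% Tween-20. Compound added for 30 min at RT, then streptavidin donor/nickel chelate acceptor beads (10 ug/mL) for 30 min.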
L3MBTL1 block – inhibitors of human L3MBTL1; Q9Y468; AlphaScreen L3MBTL1–H3K9me1 peptide binding; Potency, µM (titrated, usually from 57.1 µM), without a hit: at the highest dose activity, negative = inhibition, usual class: inhibitors; 230,000 compounds, 0.66% hits; note: % is set by controls: 0 for no effect and ±100 for the full control effect; nearly all actives have a fitted effect of over 60% in size
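First, the protein-peptide complex forms for 30 min at room temperature (L3MBTL1 50 nM, biotinylated H3K9me1 peptide 75 nM). Next, compounds are pin-transferred and incubated 30 min. Finally, AlphaScreen beads are added and read after 30 min.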
Sfp inh – Sfp phosphopantetheinyl transferase inhibition | Q9F4F7 | Biochemical Sfp PPTase activity, qHTS | Potency, µM, for the others: largest response in the series, negative = inhibition, hits mostly inhibitors | 310,000 compounds, 3.5% hits;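 note: the enzyme is Sfp with the accession as filed and its product quenches rhodamine fluorescence; 0% = enzyme reaction without inhibitor and -100% = no enzyme wells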
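Fluorescence-quenching assay with 15 nM Sfp, 5 uM rhodamine-CoA and 12.5 uM BHQ-2-labelled ybbR peptide in pH 7.6 Hepes/MgCl2 buffer. Enzyme was pre-incubated with compound for 15 min at room temperature. Rate was taken from the 30-min fluorescence change (525/598 nm).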
JMJD2A Tudor – JMJD2A Tudor domain (human) inhibition; AlphaScreen JMJD2A-Tudor / H3K4me3 peptide binding; AID 504339; Potency, µM (series often up to 114 µM), without a hit: at the highest dose activity change, negative = inhibition, most hits filed as inhibitors; O75164; 390,000 compounds, 4.4% hits; note: % is set by controls: 0 for no effect and ±100 for the full control effect; nearly all actives have a fitted effect of over 50% in size
* marks the source's active call; other numbers are inactive results; ? = inconclusive; / = no result shown; ! = not active in a repeat; [ ] = remark or other dose. Calls come from the whole dose curve; as a rule, active = well fitted curve in the direction sought with a large enough effect; inconclusive = small, poorly fitted or top-dose-only effect, or another doubt; inactive = no such curve, though single readings can be large; an effect the other way counts as inactive or inconclusive. Potency is the fitted concentration of half-maximal effect.

SMILES	G9a block	BAZ2B inh	HP1b binding inh	L3MBTL1 block	Sfp inh	JMJD2A Tudor
COc1ccc(S(=O)(=O)Nc2ccc(-n3cccc3)cc2)cc1	50µM*	71µM*	45µM*	/	-15%	56µM*
CCOc1ccc(C(=O)CN2CCN(S(=O)(=O)c3ccc(F)cc3)CC2)cc1	?	-23%	39%	3%	-10%	-12%
CCNc1ccc(S(=O)(=O)N(C)C)cc1NCC(=O)Nc1ccc(Br)cc1F	14µM*	?	-28%	?	0%	?
COc1cc(/C=C2\C(=N)N3N=C(S(C)(=O)=O)SC3=NC2=O)ccc1OS(=O)(=O)c1ccccc1	/	50µM*	/	/	-6%	/
O=C(NCc1ccccc1)c1cc[n+](CC(=O)c2cccs2)cc1	?	-1%	14%	13%	12%	-29%
COc1ccc(OCC(=O)Nc2ccc(OC)c(S(=O)(=O)N3CCCCC3)c2)cc1	0%[0.501 µM]	-7%	27%	-12%	/	-24%
Cc1cc(C)cc(Nc2cc(C(=O)NCc3ccccc3)c3ccccc3n2)c1	47%[59 µM]	/	81%	/	/	-4%
CN1C(=O)Cc2cc(S(=O)(=O)Nc3ccc(N4CCOCC4)cc3)ccc21	79µM*	-20%	7%	/	2%	-16%
N#CC1=C(N)Oc2n[nH]c(-c3cccs3)c2C1c1ccncc1 (stereo not given)	-13%	-18%	17%	1%	5%	-19%
Cc1c(Br)c(O)c(Br)c(O)c1/C=N/n1c(-c2ccccc2)n[nH]c1=S	0.79µM*	-38%	?	/	?	25µM*
CCN(C(=O)c1c(C)cc(=O)oc1C)c1ccc2c(c1)OCO2	-46%[59 µM]	-1%	7%	7%	19%	-3%
Cc1cccc(-c2noc(-c3ccccc3OCC(=O)Nc3ccc([N+](=O)[O-])cc3)n2)c1	?	-34%	-15%	/	/	28µM*
Cc1ccccc1Nc1c(-c2ccc(Cl)s2)nc2c(C)cccn12	-57%[59 µM]	?	?	/	/	?
CCOC(=O)c1ccc2c(c1)N(Cc1ccc(F)cc1Cl)C(=O)c1ccccc1S2(=O)=O	7%[59 µM]	4%	64%	/	/	-6%
Cc1cccc(C(=O)Nc2ccc(C(=O)/C=C/c3cccnc3)cc2)c1	?	-23%	15%	-3%	-22%	?
C/C(CC(=O)Nc1ccc(N(C)C)cc1)=N\NC(=O)c1ccc(Cl)cc1Cl	-9%[59 µM]	?	10%	-7%	4%	?
Cc1cc(C(=O)CNCc2ccco2)c(C)n1-c1ccc(F)cc1	22µM*	56µM*	?	-8%	-12%	3.2µM*
O=C(O)CNC(=O)CC1S/C(=N/N=C/c2ccccc2O)NC1=O (stereo not given)	8%	50µM*	14%	/	30%	?
Nc1ccc(C2(c3ccc(N)cc3)OC(=O)c3ccccc32)cc1	9%	-28%	-2%	-5%	4%	35µM*
O=C(CNC(=O)c1ccc(C(F)(F)F)cc1)OC(C(=O)Nc1cc(C(F)(F)F)ccc1Cl)c1ccccc1 (stereo not given)	/	/	/	/	/	-19%
COc1ccc(C2=Nn3c(nnc3-c3ccc(OC)c(OC)c3)SC2)c(OC)c1	/	/	/	/	3%	-36%
CCOC(=O)N1CCN(C(=O)CNC(=O)c2nn(-c3ccc(OC)cc3OC)c(=O)c3ccccc23)CC1	45µM*	5%	51%	/	31%	-4%
S=C(NCCCN1CCOCC1)N1CCN(c2cccc(Cl)c2)CC1	32µM*	-21%	9%	/	?	-33%
Cc1ccc(CNC(=O)c2ccc(-c3nc(CN4CCc5ccccc54)c(C)o3)cc2)cc1	-27%[59 µM]	-17%	17%[57 µM]	/	/	-35%
Cc1[nH]c2ccc(C(=O)N3CCCCC3)cc2c1C	-6%	-8%	16%	/	8%	-26%
SMILES	G9a block	BAZ2B inh	HP1b binding inh	L3MBTL1 block	Sfp inh	JMJD2A Tudor
Cc1ccc(OCC(=O)Nc2ccc(S(=O)(=O)N3CCN(C)CC3)cc2)cc1	11µM*	-37%	53%	-7%	7%	-13%
CCOC(=O)C1=CC[C@@H](c2ccccc2Cl)N(S(=O)(=O)c2ccc(C)cc2)[C@H]1C(=O)OCC	6%[0.501 µM]	5%	38%	6%	/	6%
O=C(O)C1CCCN1c1nc(-c2ccc(Cl)c(Cl)c2)cc(C(F)(F)F)n1 (stereo not given)	?	-2%	36%	5%	/	4%
CN1CCN(c2cc3c(cc2F)c(=O)c(C(=O)O)cn3-c2ccc(F)cc2)CC1	?	/	/	/	9%	/
CCN(Cc1ccccc1)C(=O)CSc1ccccc1C(=O)O	1%	/	16%	9%	3%	-14%
O=C1C2C3C=CC(C4CC34)C2C(=O)N1c1ccc2c(c1)OCO2 (stereo not given)	50µM*	/	46%	/	-1%	0%
Cc1ccc(OCCCCn2ccnc2C)c(C)c1	2µM*	22µM*	?	-10%	?	1µM*
CCCCOc1ccc(NC(=O)CN2CCN(CC)CC2)cc1	11µM*	56µM*	?	-1%	?	0.79µM*
O=C(Nc1ccc2c(c1)OCO2)c1cc(-c2ccc(O)cc2)on1	-7%	-20%	44%	/	10%	-12%
O=C(NCCNCc1ccc(F)cc1)c1ccco1	7.9µM*	50µM*	?	/	-21%	3.5µM*
CCC1(C)Cc2sc3c(=O)[nH]c(=S)[nH]c3c2CO1 (stereo not given)	3.5µM*	?	-1%	/	?	-11%[11.4 µM]
CN(C)c1ccc(C(CNC(=O)c2ccccc2F)c2c[nH]c3ccccc23)cc1 (stereo not given)	?	?	14%	-13%	6%	?
CCOC(=O)c1sc(-c2ccc(C)cc2)c(C#N)c1C	40µM*	12%	-10%	12%	?	3%
Cc1ccc(C)c(C(=O)CSc2nc(-c3ccccc3)nc3c2CCCC3)c1	31%[59 µM]	31%	82%	/	/	39%
O=C(O)Cn1cnc2scc(-c3cccs3)c2c1=O	?	?	14%	?	56µM*	-17%
CCN(CCCNC(=O)CN1N=C(c2ccc(C)cc2)CCC1=O)c1ccccc1	10µM*	14µM*	?	/	/	56µM*
COc1ccc(OCC(=O)Nc2nc(-c3ccc(Br)cc3)ns2)cc1	-3%[59 µM]	-4%	70%	/	/	7%
Cc1cccc(Cl)c1OCCN1CCCC1	40µM*	?	-8%	0%	-2%	4µM*
COc1ccc(CNc2ncc(-c3cccc([N+](=O)[O-])c3)n2C)c(OC)c1OC	32µM*	50µM*	?	-1%	-13%	25µM*
CCCOc1ccc(N2C(=O)CC(NCCc3ccc(S(N)(=O)=O)cc3)C2=O)cc1 (stereo not given)	35µM*	2%	25%	/	5%	-7%
Cc1onc(-c2ccc(Cl)cc2Cl)c1-c1csc(COc2ccccc2)n1	340%	40%	80%	39%	6%	107%
